The list is not random: actives were taken first. Their share in the collection is about 1.6%.
HTR5A inv ag – inverse agonist of human HTR5A in OPRM1-OPRD1 counter-screen | inhibition, % at 9.3 µM | HTR5A cell line, luminescence, inverse agonism | 340,000 compounds, 0.083% hits | P47898; in the data active means inhibition mostly above about 23%, no sharp cut-off; inactive means mostly below about 18%;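 further: 0% = cells with DMSO and 100% = no-cell wells with DMSO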
Target sequence (P47898 whole entry, looked up): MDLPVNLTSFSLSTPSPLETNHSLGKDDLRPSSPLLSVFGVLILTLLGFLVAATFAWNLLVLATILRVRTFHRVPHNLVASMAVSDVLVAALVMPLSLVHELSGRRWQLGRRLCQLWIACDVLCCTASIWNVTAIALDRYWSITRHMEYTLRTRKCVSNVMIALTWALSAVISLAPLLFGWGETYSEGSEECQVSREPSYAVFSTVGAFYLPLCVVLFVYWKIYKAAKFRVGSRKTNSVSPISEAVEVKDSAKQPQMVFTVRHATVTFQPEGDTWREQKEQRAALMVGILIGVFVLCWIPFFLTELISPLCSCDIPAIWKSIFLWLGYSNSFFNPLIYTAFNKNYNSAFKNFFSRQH
HTR5A ag ctr – counter-screen for OPRM1-OPRD1 agonists: human HTR5A agonism; P47898; HTR5A agonist assay, luminescence, cell-based; activation, % at 9.3 µM; 340,000 compounds, 0.61% hits; in the data active means activation mostly above about 9.5%, no sharp cut-off; inactive means mostly below about 7.6%;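 further: 0% = cells with vehicle only and 100% = reference agonist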
MOR-DOR ag – OPRM1-OPRD1 heterodimerization agonism | activation, % at 9.3 µM | AID 504326 | cells, luminescence | P35372+P41143 | 340,000 compounds, 0.3% hits; in the data active means activation above about 18%;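 further: 0% = vehicle-treated cells and 100% = reference agonist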
OPRM1-OPRD1 inv – mu-delta opioid heterodimer inverse agonism; inhibition, % at 9.3 µM; AID 504357; 340,000 compounds, 0.21% hits; P35372+P41143; cell-based MOR-DOR heterodimer luminescence; in the data active means inhibition above about 22%, passing the limit was not always enough;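 further: 0% = cells with DMSO and 100% = wells without cells with DMSO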
HTR2A ag – mouse HTR2A agonism via beta-arrestin recruitment; CHO-K1 mHTR2A beta-arrestin complementation, luminescence; percent of 30 µM serotonin response; activation, % at 7.6 µM; 360,000 compounds, 0.66% hits;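 active means activation above a run cutoff, the mean activation of all tested compounds plus 3 SD, cut at about 14% in these data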;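 further: 0% = plate median of compound wells and 100% = 30 µM serotonin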
OPRM1 ag – activates human mu opioid receptor in HTR2A counterscreen; shares compounds with HTR2A ag; U2OS OPRM1 beta-arrestin PathHunter, luminescence; DMSO 0%, DAMGO 9.3 µM 100%; activation, % at 9.3 µM; 2,300 compounds, 5.3% hits; AID 624380;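 active means mean activation above the mean of DMSO-only wells plus 3 SD, cut at about 0.5% in these data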
HTR2A ag conf – confirmation of mouse HTR2A serotonin receptor agonists | shares compounds with HTR2A ag | CHO-K1 PathHunter beta-arrestin recruitment, luminescence; DMSO 0%, 30 µM serotonin 100% | activation, % at 7.6 µM | 2,300 compounds, 19% hits;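 active means mean activation across triplicates above the hit threshold derived in the original primary screen, cut at about 15% in these data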
* hit, by the source's call; · = no result given.

SMILES	HTR5A inv ag	HTR5A ag ctr	MOR-DOR ag	OPRM1-OPRD1 inv	HTR2A ag	OPRM1 ag	HTR2A ag conf
Cc1cc2c(=O)[nH]c(N)nc2[nH]1	·	·	·	·	16.2*	-0.2	0.6
CN(C)CCCN(C(=O)COc1ccccc1)c1nc2ccc(F)cc2s1	6.1	-1.9	1.4	-7.2	-2.0	·	·
CCCCn1c(N)c(N(CC(C)C)C(=O)CC(NC(=O)c2ccccc2Cl)c2ccccc2)c(=O)[nH]c1=O (stereo not drawn)	·	·	·	·	1.0	·	·
O=C1CCNc2c(Cl)cccc21	9.4	-1.5	1.1	-5.8	14.5*	-0.6	1.9
Cc1nc2ccc(S(=O)(=O)CCC(=O)NCc3ccc(Cl)cc3)cc2s1	·	·	·	·	20.8*	0.2	-0.6
CC(=O)NCC1(c2ccccc2)CCN(CCCC(=O)c2ccc(F)cc2)CC1	·	·	·	·	-7.0	·	·
C=CCn1c(=O)/c(=C\c2ccccn2)s/c1=C(/C#N)C(=O)NCC1CCCO1 (stereo not drawn)	-4.5	1.7	-0.2	1.2	5.0	·	·
O=C(c1ccco1)N1CCN(Cc2ccc(Br)cc2)CC1	-16.9	4.4	-0.4	1.9	14.8*	-0.3	90.2*
Fc1ccc(F)c(CN2CCN(c3ncccn3)CC2)c1	-39.1	0.5	-0.8	4.5	43.8*	-0.8	100.6*
COc1ccc(-c2cnc3c(NC=O)cc(-c4ccc(C(=O)N5CCOCC5)cc4)cn23)cc1OC	·	·	·	·	17.2*	-0.6	2.1
CC(C)(C)c1ccc(C(=O)N2CCN(c3nc4ccccc4o3)CC2)cc1	-15.5	5.0	1.0	-5.6	17.2*	-0.5	-0.8
Cc1ccc(CNCC(O)(c2ccccc2)c2ccccc2)cc1	-4.2	1.1	4.3	-21.6	19.7*	0.1	-3.7
Cc1nc2ccccc2n1CC(=O)OCC(=O)NCc1ccccc1	-2.4	0.9	-1.5	7.6	14.7*	0.0	3.5
Cn1cnnc1SCC(=O)Nc1sc2c(c1C(N)=O)CCC2	-5.1	1.3	-2.6	14.8	0.1	·	·
CC(O)(c1cccnc1)c1nc(-c2ccc3ccccc3c2)cs1 (stereo not drawn)	·	·	·	·	-0.6	·	·
CCNC(=O)C1(C)CCCN(C(=O)c2cc(-c3ccccc3)cs2)C1 (stereo not drawn)	·	·	·	·	-3.2	·	·
COc1cc(-c2cnc3c(NC(C)=O)cc(-c4ccccc4CN(C)C)cn23)cc(OC)c1OC	·	·	·	·	2.8	·	·
COc1ccc(NC(=O)C(=O)NCCCO)cc1Cl	8.5	-3.3	-2.5	12.8	-1.4	·	·
CCC(=O)N1CCCC(C)(C(=O)Nc2nccc3ccccc23)C1 (stereo not drawn)	·	·	·	·	0.2	·	·
COC(=O)c1cc(NC(=O)c2c(F)c(F)c(F)c(F)c2F)cc(C(=O)OC)c1	-2.8	7.5	4.5	-23.2	17.8*	-0.3	6.1
COc1ccc(-c2oc3c(c2C#CC2(O)CCCCC2)C(OC)CCC3)cc1 (stereo not drawn)	·	·	·	·	-0.9	·	·
C[C@H](CO)N1C[C@H](C)[C@@H](CN(C)S(=O)(=O)c2ccc3c(c2)OCCCO3)OCc2cn(nn2)CCCC1=O	·	·	·	·	-0.6	·	·
COc1cc(CN2CCN(c3ccccc3F)CC2)cc(OC)c1O	-46.2	6.6	5.3	-28.5	16.0*	-0.5	30.5*
CC1(C)CC2(OC2c2ccccc2[N+](=O)[O-])C(=O)c2ccccc21 (stereo not drawn)	·	·	·	·	-3.9	·	·
Cc1cccc(C(C)C)c1NC(=O)COC(=O)CN1C(=O)C2CC=CCC2C1=O (stereo not drawn)	0.9	1.4	-3.4	18.1	20.5*	-0.1	5.9
NC(=O)C1(NC(=O)[C@@H]2CC3(CC(c4cccc(NC(=O)[C@@H]5CCC(=O)N5)c4)=NO3)CN2C(=O)Cc2ccc(Cl)cc2)CC1 (stereo partly drawn)	-13.3	4.5	-1.4	8.2	-1.4	·	·
O=C1OC(N2CCN(c3ccccn3)CC2)c2ccccc21 (stereo not drawn)	-7.2	2.6	0.1	-0.6	14.7*	-0.6	22.6*

High-throughput results as filed in PubChem.
